The list is not random: actives were taken first. Their share in the collection is about 21%.
Pf growth 48h – Primary qHTS for delayed death inhibitors of the malarial parasite plastid, 48 hour incubation; AID 504832, 2011; Potency, µM (highest dose often 28.7 µM), hits mostly inhibitors; P. falciparum luciferase growth in erythrocytes, 48 h; hit rate 5.9% among 310,000
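First compound was added to culture medium, then infected red cells at 0.1% parasitemia and 2% hematocrit (final). After incubation at 37 C under 5% CO2, luciferase detection reagent was dispensed and light output recorded.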
Pf growth 96h – Primary qHTS for delayed death inhibitors of the malarial parasite plastid, 96 hour incubation. P. falciparum luciferase reporter growth, 96 h. Potency, µM (series often up to 28.7 µM), actives largely listed as inhibitors. hit rate 6.9% among 320,000
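P. falciparum expressing integrated firefly luciferase grown in erythrocytes (2% hematocrit, 0.05% parasitemia final) with compounds for 96 hours at 37 C, 5% CO2. Growth inhibition read as loss of luminescence after adding luciferase detection reagent.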
CHX counter – Cycloheximide Counterscreen for Small Molecule Inhibitors of Shiga Toxin; cell reporter, cycloheximide protein synthesis inhibition counterscreen; max response, %; hit rate 12% among 300,000; in the data active = max response mostly above about 13%, no sharp cut-off; inactive = mostly below about 14%; also: read at 38.3 µM for the half of the compounds with a filed dose
Shiga inhibitor – A qHTS for Small Molecule Inhibitors of Shiga Toxin; Vero cells, Shiga toxin protein synthesis inhibition reporter; inhibition, % at 38.7 µM; hit rate 9.2% among 290,000; in the data active = inhibition mostly above about 28%, no sharp cut-off; inactive = mostly below about 43%
Numbers stand for hits; i = inactive; ? = inconclusive; nt = no result shown; [ ] = another dose, or the depositor's remark. Unless noted, calls follow the shape of the dose curve; as a rule, active = well fitted inhibition curve with a large enough effect; inconclusive = small, poorly fitted or top-dose-only effect, or another doubt; inactive = no such curve, though single readings can be large or run the other way.

SMILES	Pf growth 48h	Pf growth 96h	CHX counter	Shiga inhibitor
O=C(NCCN1C(=O)C2C3C=CC(C3)C2C1=O)Nc1ccccc1O (stereo unspecified)	nt	9.28µM	i	i
COC(=O)c1ccc(NC(=O)C2C3C=CC(O3)C2C(=O)O)cc1 (stereo unspecified)	i	i	20	30
Cc1csc2nc(CN3CCN(CC(=O)N(C)C)CC3)cc(=O)n12	i	i	i	i
CC(=O)Nc1ccc(S(=O)(=O)N2CCc3c(Cl)cccc3C2)cc1	nt	14.7µM	i	i
CCN(CC)CCOC(=O)c1ccc(NC(=O)CCCN2C(=O)/C(=C\c3cccs3)SC2=S)cc1	2.3µM	4.1µM	i	i
CCOC(=O)c1[nH]c2ccc(F)cc2c1NC(=O)c1ccccc1C(=O)O	i	i	43	96
CCn1ccc(=N)cc1	?	12µM	i	i
O=C(Nc1cnc2ccccc2c1)c1ccncc1	nt	i	73	183
CSCC[C@H](NC(=O)CN)C(=O)N[C@@H](CC(=O)O)C(=O)N[C@@H](CO)C(=O)N[C@@H](CC(C)C)C(=O)N[C@@H](C)C(=O)N[C@@H](Cc1ccccc1)C(=O)N[C@@H](CO)C(=O)NCC(=O)NCC(=O)N[C@@H](CC(C)C)C(N)=O	nt	nt	i	i
CCCCn1c(N)c(N(CCC(C)C)C(=O)c2ccc([N+](=O)[O-])s2)c(=O)[nH]c1=O	9.28µM	?	nt	nt
CCc1ccc(OCc2n[nH]c(=S)n2C(C)CCCC(C)C)cc1 (stereo unspecified)	i	?	i	i
CCOC(=O)CNc1ccc2c(c1)OCO2	?	i	i	i
O=C(Nc1cccc(C2=NCCN2)c1)Nc1cccc(C2=NCCN2)c1	1.7µM	1.2µM	nt	nt
CC(C)(C)c1nc2ccccc2[nH]1	nt	i	i	i
CCN(CC(=O)NC(C)(C)C)Cc1cc(=O)n2c(-c3ccccc3)csc2n1	?	?	i	i
Cc1[nH]c(C)c(S(=O)(=O)Nc2ccc(OC(F)(F)F)cc2)c1C(=O)N1CCCCC1	i	i	i	i
CC[C@@]12C(=O)N(c3cccc(C)c3)C(=O)N1[C@H](c1ccc(OC)cc1)[C@@H]1C(=O)N(C(C)(C)C)C(=O)[C@@H]12	?	?	i	i
Cc1ccc(C(=O)N/N=C\c2ccc(OC(=O)c3cccs3)cc2)cn1	i	i	i	i
COc1ccc(-c2nnc(SCC(=O)NC(=O)NCc3ccccc3)o2)cc1	nt	i	i	i
CCOc1cccc(CN2CCC(n3nccc3NC(=O)CCCc3ccccc3)CC2)c1	10µM	?	i	i
Cc1ccc(OCC(=O)N2CCc3ccccc3C2)c([N+](=O)[O-])n1	i	i	i	i
COC(=O)[C@@H](NC(=O)Nc1ccc2c(c1)OCCO2)C(C)C	i	i	i	i
Cc1ccc(-c2nc(NCc3ccco3)n(C(=O)c3ccco3)n2)cc1	i	i	42	122
CCOc1cc(/C=N/NC(=O)C(OC)c2ccccc2)ccc1O (stereo unspecified)	i	i	i	i
CCN1CCN(c2cc(C)c3cc(NC(=S)N4CCCC(C)C4)ccc3n2)CC1 (stereo unspecified)	i	i	33	62
SMILES	Pf growth 48h	Pf growth 96h	CHX counter	Shiga inhibitor
Cc1ccc(C(C(=O)NCc2ccco2)N(Cc2ccco2)C(=O)CNC(=O)c2ccco2)cc1 (stereo unspecified)	i	6.6µM	i	i
Cc1csc(NC(=O)C(F)(F)F)n1	i	i	i	i
O=C(COC(=O)c1ccc[nH]c1=O)NC1CCCC1	i	i	i	i
Cc1ccc(N(CC(O)Cn2c3ccccc3c3ccccc32)S(C)(=O)=O)cc1 (stereo unspecified)	nt	?	i	i
CCOc1ccccc1NC(=S)Nc1ncccc1C	i	i	i	i
CC12C=CC(=O)C=C1CCC1C2=CCC2(C)C1CC[C@@H]2C(=O)CN1CCN(c2cc(N3CCCC3)nc(N3CCCC3)n2)CC1 (stereo partly specified)	nt	nt	i	i
COc1cc(OC)cc(-c2n[nH]c(=S)n2-c2ccc3c(c2)OCO3)c1	i	i	i	i
Cc1ccnc(SCC(=O)N2CCc3ccccc32)n1	i	i	32	73
CN(Cc1ccon1)Cc1cn[nH]c1-c1ccc(-c2ccccc2)cc1	i	i	30.1	i
CCC1CN(C(=O)N2CCC(C(=O)NCc3cccc(F)c3)CC2)c2ccccc2O1 (stereo unspecified)	?	9.3µM	i	i
O=C(CN1CCCCCC1)NC(c1ccccc1)c1ccccc1	?	?	i	nt
CC(=O)Nc1ccc(-c2csc(NC(=O)Cc3cccc(F)c3)n2)cc1	i	i	i	i
COc1ccc(/C=C2\SC(=S)N(CC(=O)OCC(=O)Nc3ccc(C)cc3Cl)C2=O)cc1	i	i	i	i
O=C1CN(C(=O)/C=C/c2ccccc2F)c2ccccc2N1	i	i	27.4	75.5
Nc1nc(COc2ccc3ccccc3c2)cs1	i	nt	60	116
O=C(/C=C/c1ccco1)Nc1ccccc1N1CCCC1	i[5.75 µM]	?	12	i
Cc1ccc(C(=O)C(C)Oc2ccc3ccc(=O)oc3c2)cc1 (stereo unspecified)	i	?	i	i
COc1ccc(C)cc1S(=O)(=O)NC1CC1	i	i	i	nt
N#Cc1c(/N=C\c2ccc(O)c([N+](=O)[O-])c2)sc2c1CCCC2	i	i	44	i
COC(=O)c1ccc(COC(=O)C(CCSC)NC(=O)COc2ccccc2)cc1 (stereo unspecified)	i	i	i	i
COc1ccc(OC)c(Nc2c3c(nc4ccccc24)CCC3)c1	?	?	i	i
C(=C\c1ccco1)/C1=NN(c2ccccc2)C(c2ccco2)C1 (stereo unspecified)	i	?	40	80
CCOc1ccccc1NC(=O)CN1CCN(Cc2ccccc2)CC1	nt	i	i	i
CCc1ccc(-c2csc(NC(=O)Oc3ccccc3)n2)cc1	i	12µM	25	193
COC(=O)C(Cc1ccccc1)NC(=O)CCc1c[nH]c2ccccc12 (stereo unspecified)	i	i	i	i
SMILES	Pf growth 48h	Pf growth 96h	CHX counter	Shiga inhibitor
COc1cc2c(cc1OC)-c1cc3ccc(OC)c(OC)c3c[n+]1CC2	0.19µM	0.17µM	nt	nt
O=C(NCCCN1CCOCC1)C(=O)NCCc1ccccc1	i	i	i	i
CCOC(=O)c1cccc(NC(=O)c2ccc3c(c2)OCO3)c1	i	i	21	33
OCCCN=c1cc(-c2ccccc2)oc2ccc(Cl)cc12	nt	?	34.5	97.0
O=C(O/N=C1\CCCc2ccccc21)c1cccs1	i	i	36	70
O=C(CCc1nnc2ccc(N3CCC4(CC3)OCCO4)nn12)Nc1ccc(F)cc1	i	i	i	i
O=C(Cn1ncc2c3ccccc3n(Cc3ccccc3F)c2c1=O)N1CCC2(CC1)OCCO2	i	i	i	i
CCOc1ccc(NC(=NCc2ccc3c(c2)OCO3)SC2CC(=O)N(c3ccc(C(=O)O)cc3)C2=O)cc1 (stereo unspecified)	?	9.3µM	i	i
COC(=O)c1sc2ccccc2c1NC(=O)c1ccc(S(=O)(=O)N2CCCCC2C)cc1 (stereo unspecified)	15µM	13µM	i	i
CC(C)=NNc1nc(-c2ccccc2)cs1	i	i	22	i
N#CCSc1nnc(-c2ccc3c(c2)OCO3)o1	i	i	13.9	23.8
COc1cc(C=O)ccc1OCCOCCOc1cc(C)ccc1Cl	i	i	i	i
Cc1ccc(Cn2nnc3c(=O)[nH]c(C4CCCN(S(=O)(=O)c5ccccc5)C4)nc32)cc1 (stereo unspecified)	nt	?	i	i
O=C(NCc1ccco1)C12CN(Cc3ccccc3)CC1C(c1cccc([N+](=O)[O-])c1)=NO2 (stereo unspecified)	?	?	i	i
CC(=O)O[C@]1(C(C)=O)CC[C@H]2[C@@H]3C=C(Cl)C4=CC(=O)[C@@H]5C[C@@H]5[C@]4(C)[C@H]3CC[C@@]21C	11µM	8.5µM	nt	nt
Cc1ccc(NC(=O)C2C3C=CC(O3)C2C(=O)O)cc1C (stereo unspecified)	i	i	52	nt
